Inconclusive results are not listed. A call without a number means that no potency is given here. Activity calls are given as the source filed them. Unless noted, the call rests on the fitted dose curve; in most records, active means well fitted curve in the direction sought with a large enough effect; inconclusive means small, poorly fitted or top-dose-only effect, or another doubt; inactive means no such curve, though single readings can be large; an effect the other way counts as inactive or inconclusive.
Legend:
[1] = NS1 protein of Zika virus - qHTS assay to identify small molecule inhibitors in human HEK 293 cells (AID 1347053); further: series mostly up to about 46 µM; nearly all actives have a fitted effect of over 55% in size
Procedure, shortened: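 In this cell-based screen, HEK 293 cultures received compound for one hour before Zika MR766 at MOI = 0.5. NS1 was quantified 24 hours later by TR-FRET, normalized to virus-free wells and infected wells.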

[2] = qHTS for Inhibitors of the Functional Ribonucleoprotein Complex (vRNP) of Lassa (LASV) Arenavirus: LASV Primary Screen - GLuc reporter signal (AID 1347082; calls by dose curve; tested in HEK293 reporter line; further: series mostly up to about 57 µM; nearly all actives have a fitted effect of over 60% in size)
[3] = qHTS for Inhibitors of the Functional Ribonucleoprotein Complex (vRNP) of Lassa (LASV) Arenavirus: Viability assay - alamar blue signal for LASV Primary Screen (AID 1347083; calls by dose curve; tested in HEK293 reporter line; further: series mostly up to about 57 µM; nearly all actives have a fitted effect of over 80% in size)
[4] = qHTS for Inhibitors of the Functional Ribonucleoprotein Complex (vRNP) of Lymphocytic Choriomeningitis Arenaviruses (LCMV): Viability assay - alamar blue signal for LCMV Primary Screen (AID 1347085; calls by dose curve; tested in HEK293 reporter line; further: series mostly up to about 57 µM; nearly all actives have a fitted effect of over 80% in size)
[5] = biological target: Nucleoprotein (Lymphocytic choriomeningitis virus (strain Armstrong)) (UniProt P09992); test: qHTS for Inhibitors of the Functional Ribonucleoprotein Complex (vRNP) of Lymphocytic Choriomeningitis Arenaviruses (LCMV): LCMV Primary Screen - GLuc reporter signal (AID 1347086; calls by dose curve; further: series mostly up to about 57 µM; nearly all actives have a fitted effect of over 70% in size)
Nucleoprotein (Lymphocytic choriomeningitis virus (strain Armstrong)), sequence (P09992 whole entry, looked up): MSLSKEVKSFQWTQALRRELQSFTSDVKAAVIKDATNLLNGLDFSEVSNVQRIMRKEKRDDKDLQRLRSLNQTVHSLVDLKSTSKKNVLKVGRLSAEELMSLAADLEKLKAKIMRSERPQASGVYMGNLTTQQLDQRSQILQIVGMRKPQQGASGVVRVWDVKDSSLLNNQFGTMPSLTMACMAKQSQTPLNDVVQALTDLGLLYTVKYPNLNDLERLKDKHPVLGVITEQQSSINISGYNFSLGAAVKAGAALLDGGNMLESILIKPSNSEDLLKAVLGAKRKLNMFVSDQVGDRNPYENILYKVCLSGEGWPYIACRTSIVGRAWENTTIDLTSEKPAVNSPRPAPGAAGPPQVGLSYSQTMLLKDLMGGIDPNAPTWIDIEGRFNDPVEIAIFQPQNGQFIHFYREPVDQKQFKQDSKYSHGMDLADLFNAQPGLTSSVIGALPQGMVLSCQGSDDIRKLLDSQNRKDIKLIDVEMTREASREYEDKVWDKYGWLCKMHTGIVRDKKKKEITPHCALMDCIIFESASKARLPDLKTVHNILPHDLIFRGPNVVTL

[6] = qHTS of pediatric cancer cell lines to identify multiple opportunities for drug repurposing: Primary screen for TC32 cells (AID 1347089); further: nearly all actives have a fitted effect of over 60% in size
Procedure, shortened: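 Measured quantity: luminescence from CellTiter-Glo, reflecting metabolically active TC32 cells following 48 h of compound. Curves came straight from multi-point titrations, with 8 or 11 points in primary and 11 in confirmatory screening.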

[7] = qHTS of pediatric cancer cell lines to identify multiple opportunities for drug repurposing: Primary screen for DAOY cells (AID 1347090); further: series mostly up to about 46 µM; nearly all actives have a fitted effect of over 55% in size
Procedure, shortened: (§1)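 Viability measured as metabolically active cells via CellTiter-Glo luminescence following 48 hours of compound exposure, 11-point dilutions in confirmatory testing. 500-1,000 cells/well plated 5 hours before dosing; controls were DMSO and 2.3 µM bortezomib.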

[8] = qHTS of pediatric cancer cell lines to identify multiple opportunities for drug repurposing: Primary screen for SJ-GBM2 cells (AID 1347091)
Procedure, shortened: as §1

[9] = qHTS of pediatric cancer cell lines to identify multiple opportunities for drug repurposing: Primary screen for A673 cells (AID 1347092); further: nearly all actives have a fitted effect of over 45% in size; further: potency means the concentration at half of the fitted maximal effect
Procedure, shortened: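 Cells are plated, rested 5 h, dosed by pintool, incubated 48 h, then lysed with CellTiter-Glo and read by luminescence. DMSO is the neutral control; bortezomib at 2.3 uM final is the positive control.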

[10] = qHTS of pediatric cancer cell lines to identify multiple opportunities for drug repurposing: Primary screen for SK-N-MC cells (AID 1347093); further: series mostly up to about 46 µM
Procedure, shortened: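 Metabolically active cells were quantified by ATP-dependent luminescence (CellTiter-Glo, 15 min at room temperature) following 48 h treatment. Cells had been plated at 500-1,000 per well and settled for 5 h beforehand.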

[11] = qHTS of pediatric cancer cell lines to identify multiple opportunities for drug repurposing: Primary screen for BT-37 cells (AID 1347094); further: series mostly up to about 57 µM
Procedure, shortened: (§2)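 Cells plated at 500-1,000/well in growth medium, compounds added after 5 h. MIPE tested at 11 points (from 0.78 nM), NPC at 8 points (from 0.59 nM). CellTiter-Glo luminescence after 48 h; concentration-response curves from primary screen.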

[12] = qHTS of pediatric cancer cell lines to identify multiple opportunities for drug repurposing: Primary screen for NB-EBc1 cells (AID 1347095); further: potency means the concentration at half of the fitted maximal effect
Procedure, shortened: as §2

[13] = qHTS of pediatric cancer cell lines to identify multiple opportunities for drug repurposing: Primary screen for U-2 OS cells (AID 1347096); further: nearly all actives have a fitted effect of over 50% in size
Procedure, shortened: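 Viability after 48 h compound treatment at 37C, 500-1,000 cells/well, read as ATP luminescence with CellTiter-Glo. Primary screens used 11-point (MIPE, 0.78 nM-46 µM) or 8-point (NPC, 0.59 nM-46 µM) final concentrations; follow-up screens used 11-point dilutions.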

Row | Structure (SMILES) | Potency [1] | Potency [2] | Potency [3] | Potency [4] | Potency [5] | Potency [6] | Potency [7] | Potency [8] | Potency [9] | Potency [10] | Potency [11] | Potency [12] | Potency [13]
1 | CC1N=C(N)OC1c1ccccc1 (stereo not drawn) | inactive | inactive | inactive | inactive | inactive | inactive | inactive | inactive | inactive | inactive | inactive | inactive | inactive
2 | COc1ccc(CN2CCNCC2)c(OC)c1OC | inactive | inactive | inactive | inactive | inactive | inactive | inactive | inactive | inactive | inactive | inactive | inactive | inactive
3 | COc1cc(C[C@@H](C)N)c(OC)cc1Br | inactive | inactive | inactive | inactive | inactive | inactive | inactive | inactive | inactive | inactive | inactive | inactive | inactive
4 | NC1(c2ccccc2)CCCCC1 | inactive | inactive | inactive | inactive | inactive | inactive | inactive | inactive | 30.3 µM (active) | – | inactive | inactive | inactive
5 | CCC1(c2ccccc2)CCC(=O)NC1=O (stereo not drawn) | inactive | inactive | inactive | inactive | inactive | inactive | inactive | inactive | inactive | inactive | inactive | inactive | inactive
6 | Cc1nc2ccccc2c(=O)n1-c1ccccc1Cl | inactive | inactive | inactive | inactive | inactive | inactive | inactive | inactive | inactive | inactive | inactive | inactive | inactive
7 | O=C1CN2CCOC2(c2ccccc2Cl)c2cc(Cl)ccc2N1 (stereo not drawn) | inactive | inactive | inactive | inactive | inactive | inactive | inactive | inactive | inactive | inactive | inactive | inactive | inactive
8 | C#C[C@]1(O)C=C[C@H]2[C@@H]3CCC4=CC(=O)CC[C@@H]4[C@H]3CC[C@@]21CC | inactive | inactive | inactive | inactive | inactive | inactive | inactive | inactive | inactive | inactive | inactive | – | inactive
9 | CN1CCc2cc(Cl)c(O)cc2[C@H]2c3ccccc3CC[C@@H]21 | inactive | inactive | inactive | inactive | inactive | inactive | inactive | inactive | inactive | inactive | – | inactive | inactive
10 | Cc1ncc2n1-c1ccc(Cl)cc1C(c1ccccc1F)=NC2 | inactive | inactive | inactive | inactive | inactive | inactive | inactive | inactive | inactive | inactive | – | inactive | inactive
11 | CCOC(=O)C(c1c(O)c2ccccc2oc1=O)c1c(O)c2ccccc2oc1=O | inactive | inactive | inactive | inactive | inactive | inactive | inactive | inactive | inactive | – | inactive | inactive | inactive
12 | CCN(CC)Cc1nccn1-c1ccc([N+](=O)[O-])cc1C(=O)c1ccccc1Cl | inactive | inactive | inactive | inactive | inactive | inactive | inactive | inactive | inactive | – | inactive | inactive | inactive
13 | CCOC(C(=O)OCCN(C)C)(c1ccccc1)c1ccccc1 | inactive | inactive | inactive | inactive | inactive | inactive | inactive | inactive | inactive | – | inactive | inactive | –
14 | c1ccc2nc(N3CCNCC3)ccc2c1 | inactive | inactive | inactive | inactive | inactive | inactive | inactive | inactive | inactive | – | inactive | inactive | inactive
15 | C[C@]12CC[C@H]3[C@@H](CCC4=CC(=O)CC[C@@H]43)[C@@H]1CC[C@@H]2O | inactive | inactive | inactive | inactive | inactive | inactive | inactive | inactive | inactive | inactive | inactive | inactive | inactive
16 | C[C@H]1C(=O)O[C@@H]2CCN3CC=C(COC(=O)[C@](C)(O)[C@]1(C)O)[C@H]23 | inactive | inactive | inactive | inactive | inactive | inactive | inactive | inactive | inactive | – | inactive | 29.9 µM (active) | inactive
17 | ClC1=C(Cl)C2(Cl)C(CBr)CC1(Cl)C2(Cl)Cl (stereo not drawn) | inactive | inactive | inactive | inactive | inactive | inactive | inactive | inactive | inactive | inactive | inactive | inactive | inactive
18 | C[N+]1(CCC(C(N)=O)(c2ccccc2)c2ccccc2)CCCCC1 | inactive | inactive | inactive | inactive | inactive | inactive | inactive | inactive | inactive | inactive | inactive | inactive | inactive
19 | C1CN2CCC1CC2 | inactive | inactive | inactive | inactive | inactive | inactive | inactive | inactive | inactive | inactive | inactive | inactive | inactive
20 | CC(Cc1ccc2c(c1)OCO2)NO (stereo not drawn) | inactive | inactive | inactive | inactive | inactive | inactive | inactive | inactive | inactive | inactive | inactive | inactive | inactive
21 | Clc1ccc(C(OCCN2CCCCC2)c2ccccc2)cc1 (stereo not drawn) | inactive | inactive | inactive | inactive | inactive | inactive | inactive | – | – | – | – | – | inactive
